Experimental findings from PubChem BioAssay (NCI) are described below.

Some test systems named below: DU-145 prostate; K-562 leukemia; MALME-3M melanoma; MDA-MB-231 breast; RXF 393 renal; SF-268 CNS; SF-295 CNS; SF-539 CNS; UACC-257 melanoma; M14 melanoma; HCT-15 colon; HT29 colon; SNB-75 CNS; SNB-19 CNS; U251 CNS; PC-3 prostate; SK-MEL-5 melanoma; UACC-62 melanoma; LOX IMVI melanoma; SK-MEL-28 melanoma.
Holding throughout (assay): NCI-60 one-dose screen, 48 h (100 = growth as untreated, 0 = no growth, -100 = all killed)
What all share (conditions): 10 µM unless noted

The panel holds about 83,000 compounds, 20% with a hit somewhere; the sample as a whole holds those more often.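 Single-concentration screen, 48 h exposure, 96-well plates. Endpoint: percent growth. Below 10 = active.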 Unmarked numbers belong to inactive results. Activity calls are given as the source filed them.

For `Cn1cc(-c2cc(N)n3nc(-c4c[nH]c5ccccc45)cc3n2)c2cc(F)ccc21`, the growth in the assay on DU-145 prostate is 46.2%; with K-562 leukemia, 3.57% (active); in the assay with MALME-3M melanoma it was 76.8%; in the assay with MDA-MB-231 breast, -52.2% (active); in the assay with RXF 393 renal, 148%; in the assay with SF-268 CNS it was 65.3%. Besides, the growth is -50.8% (active) with SF-295 CNS; -61.9% (active) with SF-539 CNS; 45.7% in the assay with UACC-257 melanoma; -0.365% (active) in the assay with M14 melanoma; -77.5% (active) in the assay with HCT-15 colon; -35.4% (active) in the assay on HT29 colon. For the same compound, the growth is 71.5% in the assay with SNB-75 CNS; 15% in the assay on SNB-19 CNS; -39.4% (active) with U251 CNS; 17.4% in the assay on PC-3 prostate; 67.4% with SK-MEL-5 melanoma; 66.3% in the assay on UACC-62 melanoma. In addition, the growth in the assay with LOX IMVI melanoma was -80.7% (active); in the assay on SK-MEL-28 melanoma, 77.5%.
With `Nc1cc(-c2c[nH]c3ccc(Br)cc23)nc2cc(-c3c[nH]c4ccccc34)nn12`, the growth in the assay on DU-145 prostate was -47.5% (active); in the assay on K-562 leukemia, 6.16% (active); in the assay on MALME-3M melanoma, -88.1% (active); with MDA-MB-231 breast, -83.3% (active); in the assay on RXF 393 renal it was -76.7% (active); with SF-268 CNS, -44.5% (active). The growth was -87.6% (active) in the assay with SF-295 CNS; -93.5% (active) in the assay with SF-539 CNS; -86.9% (active) with UACC-257 melanoma; -69.4% (active) in the assay on M14 melanoma; -67% (active) with HCT-15 colon; -54.8% (active) in the assay with HT29 colon. Moreover, the growth is -11% (active) with SNB-75 CNS; -77.6% (active) in the assay on SNB-19 CNS; -83.3% (active) in the assay on U251 CNS; -21.1% (active) in the assay with PC-3 prostate; -96.4% (active) in the assay with SK-MEL-5 melanoma; -89.4% (active) in the assay with UACC-62 melanoma. The growth was -86.8% (active) in the assay on LOX IMVI melanoma and -98.5% (active) with SK-MEL-28 melanoma.
With `COc1ccc2[nH]c(O)c(N=Nc3nc(-c4ccc(Cl)cc4)cs3)c2c1`, the growth in the assay with DU-145 prostate was 4.95% (active); with K-562 leukemia, 12.1%; with MALME-3M melanoma it was -63.5% (active); with MDA-MB-231 breast, 17.6%; in the assay on RXF 393 renal, -90% (active); with SF-268 CNS, -9.32% (active). In addition, the growth in the assay on SF-295 CNS was -46% (active); with SF-539 CNS, -60.5% (active); in the assay on UACC-257 melanoma, 9.82% (active); in the assay with M14 melanoma it was -9.9% (active); in the assay with HCT-15 colon it was -53.3% (active); in the assay with HT29 colon it was -18.4% (active). Moreover, the growth with SNB-75 CNS is -66.9% (active); in the assay with SNB-19 CNS, 24.1%; in the assay with U251 CNS, -75.6% (active); with PC-3 prostate, -10.5% (active); with SK-MEL-5 melanoma it was 8.45% (active); in the assay with UACC-62 melanoma, -32.3% (active). The growth was -54.9% (active) in the assay with LOX IMVI melanoma and -24.2% (active) in the assay on SK-MEL-28 melanoma.
Regarding `Cc1ccc(S(=O)(=O)Nc2ccc(-c3ccc4c(c3)NC(=O)/C4=C\c3ccc[nH]3)cc2)cc1`, the growth with DU-145 prostate is 65.6%; with K-562 leukemia, 42.2%; with MALME-3M melanoma, 90%; in the assay with MDA-MB-231 breast it was 97.4%; in the assay on RXF 393 renal it was 96.4%; with SF-268 CNS, 111%. Further, the growth was 93.8% with SF-295 CNS; 93.8% in the assay with SF-539 CNS; 110% in the assay on UACC-257 melanoma; 90.9% with M14 melanoma; 68.7% with HCT-15 colon; 78.5% with HT29 colon. Further, the growth in the assay on SNB-75 CNS was 96.1%; in the assay with SNB-19 CNS, 95.1%; in the assay with U251 CNS it was 77.3%; in the assay with PC-3 prostate it was 80.1%; with SK-MEL-5 melanoma, 99.1%; with UACC-62 melanoma it was 89.8%. Besides, the figures for the growth in the assay with LOX IMVI melanoma and with SK-MEL-28 melanoma were 91.7% and 95.9%, respectively.
Turning to `FC(F)(F)c1cc2c(Cl)ncnc2n1CCC1CCOCC1`, the growth was -99.6% (active) in the assay with DU-145 prostate; -26.3% (active) in the assay on K-562 leukemia; 79.2% with MALME-3M melanoma; 0.4% (active) in the assay on MDA-MB-231 breast; 57.8% with RXF 393 renal; -71.1% (active) in the assay on SF-268 CNS. Besides, the growth in the assay on SF-295 CNS was 70.8%; with SF-539 CNS, 70.8%; in the assay on UACC-257 melanoma, 37.6%; with M14 melanoma, -83.5% (active); with HCT-15 colon, -37.7% (active); with HT29 colon, 48.5%. In addition, the growth in the assay on SNB-75 CNS was -91.1% (active); in the assay with SNB-19 CNS it was -99% (active); in the assay with U251 CNS, -14.4% (active); with PC-3 prostate, 2.75% (active); with SK-MEL-5 melanoma, -83.7% (active); in the assay with UACC-62 melanoma, -34.5% (active). The growth with LOX IMVI melanoma was -97% (active); in the assay on SK-MEL-28 melanoma it was -0.403% (active).
On to `O=C1NC(=S)/C(=C/c2cn(-c3ccccc3)nc2-c2ccccc2)S1`, for which the growth was 34.4% in the assay with DU-145 prostate; 22.2% in the assay with K-562 leukemia; 10.4% in the assay on MALME-3M melanoma; 39.5% in the assay with MDA-MB-231 breast; 9.95% (active) with RXF 393 renal; 36.4% in the assay on SF-268 CNS. The growth is 17% with SF-295 CNS; 22.5% in the assay on SF-539 CNS; 6.05% (active) with UACC-257 melanoma; 25% in the assay with M14 melanoma; 20% in the assay with HCT-15 colon; 22.9% in the assay on HT29 colon. For the same compound, the growth in the assay with SNB-75 CNS is 80.7%; with SNB-19 CNS, 14.3%; in the assay on U251 CNS, 14.6%; in the assay with PC-3 prostate, 34.9%; in the assay on SK-MEL-5 melanoma, -42.3% (active); in the assay on UACC-62 melanoma, 6.83% (active). Also, the values for the growth in the assay on LOX IMVI melanoma and in the assay with SK-MEL-28 melanoma were 28.9% and 20.5%, respectively.
As to `O=C(Cc1c(-c2ccccc2[N+](=O)[O-])n(-c2ncnc3c2c(-c2ccccc2)c(-c2ccccc2)n3Cc2ccccc2)[nH]c1=O)c1ccc(Cl)c(Cl)c1`, the growth is 32.2% in the assay with DU-145 prostate; 12% in the assay with K-562 leukemia; -12.6% (active) in the assay on MALME-3M melanoma; 33.5% in the assay on MDA-MB-231 breast; 31.7% in the assay on RXF 393 renal; 30.9% in the assay on SF-268 CNS. The growth with SF-295 CNS was 3.25% (active); in the assay on SF-539 CNS, 38.2%; in the assay with UACC-257 melanoma, 11.5%; in the assay with M14 melanoma it was 14.6%; with HCT-15 colon it was 46.9%; in the assay with HT29 colon, 18.4%. In addition, the growth was 14% in the assay on SNB-75 CNS; 16.8% in the assay with SNB-19 CNS; 28.1% with U251 CNS; 8.7% (active) with PC-3 prostate; -45.3% (active) in the assay on SK-MEL-5 melanoma; -9.59% (active) in the assay on UACC-62 melanoma. Moreover, the results for the growth in the assay with LOX IMVI melanoma and with SK-MEL-28 melanoma were 14.9% and 27.8%, respectively.
